Results reported in the supplement of paper PMC3334620.
In all, about 33,000 sequences were measured (“E-score (-0.5 to 0.5)”: median about -0.0014, highest 2% from about 0.25 on). The entries come from a sample that favours the highest values as a whole.

target: T1, Cad1 (UniProt P24813); test: PBM E-score (8-mer binding enrichment) (E-score (-0.5 to 0.5)); higher = stronger / more preferred TF binding; conditions: protein concentration: 100 nM; construct: GST-full length
T1 sequence: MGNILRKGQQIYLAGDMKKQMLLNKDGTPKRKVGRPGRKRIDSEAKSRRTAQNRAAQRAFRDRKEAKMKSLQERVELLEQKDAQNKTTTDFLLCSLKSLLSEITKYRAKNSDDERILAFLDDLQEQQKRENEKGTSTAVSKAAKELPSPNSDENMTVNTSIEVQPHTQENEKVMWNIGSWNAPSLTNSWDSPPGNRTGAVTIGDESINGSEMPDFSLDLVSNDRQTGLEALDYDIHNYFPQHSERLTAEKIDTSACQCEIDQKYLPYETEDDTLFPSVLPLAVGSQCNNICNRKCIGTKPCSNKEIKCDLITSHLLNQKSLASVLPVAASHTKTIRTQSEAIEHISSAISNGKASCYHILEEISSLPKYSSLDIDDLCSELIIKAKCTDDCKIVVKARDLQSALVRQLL
Protocol: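 Universal 'all 10-mer' protein binding microarrays (Agilent AMADID 015681) probed with GST-tagged S. cerevisiae TFs (full-length or DBD) made by in vitro transcription/translation (PURExpress), about 100-200 nM. Bound TF was detected with fluorescent anti-GST. Each ungapped 8-mer (which stands for itself and its reverse complement) is scored by the PBM enrichment score (E-score), a modified Wilcoxon-Mann-Whitney statistic from -0.5 to +0.5, computed with the Universal PBM Analysis Suite. Scale: above 0.35 generally sequence-specific binding.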

Sequence | PBM E-score
ATACGCAA | 0.119
CCCTAATC | -0.076
ACTGTAGC | -0.136
CGCAGATC | 0.098
CTTCCGGA | 0.0325
ACTTTGGC | -0.0521
AACAATAT | 0.338
CTTCACGA | -0.199
TACGGATA | 0.116
ACACAGCC | 0.0823
TCATATCA | 0.0259
GTGCATCA | 0.128
GCCGCAAC | 0.0201
GACCGATC | -0.128
ATTATCGC | 0.282
ATTAATTA | 0.263
AAGAAGTA | 0.12
TAGCCGAA | -0.0837
ATATATAG | 0.175
GTGGGTGA | 0.0388
AAGTGGAA | -0.0197
AATTATAC | 0.172
AGCTAGTG | -0.0897
ATAATCAA | 0.157
CAAACCGA | 0.0658

Sequence | PBM E-score
ACCGTCTC | 0.138
ACGTTAAC | 0.102
AAAATAAC | -0.0367
TCTTCAAA | -0.0389
CTAAATTA | 0.2
GTTATCAA | 0.129
ATTTAGTC | 0.18
ACTACTAT | 0.253
CGATAATC | -0.016
AGTGATTA | 0.287
AGGAGACT | -0.286
CTCGCGAC | 0.15
CACTAATA | 0.183
ACGGATAG | 0.0118
ATACTCTA | -0.0262
GTACATAA | 0.0232
GATAAGCA | 0.154
CAGGTGCC | -0.0801
CTCAACGA | -0.0873
CTGAAGTC | -0.0337
ATCCACTA | 0.127
CTAAGCAA | 0.0503
GTACTCAC | 0.158
TCTGAACA | 0.184
ATAGTAAA | 0.225

Sequence | PBM E-score
ACAAGAAC | 0.251
AAAATTCG | 0.201
AAGCCGGC | 0.149
AAAGTCAT | 0.074
AAAGCGCA | -0.0636
CGTGATTA | 0.303
AAATTATA | 0.237
GGAAATCA | 0.0778
AAAATGGA | 0.267
CCGTTCCC | -0.0828
ATTGCTTA | 0.176
CACCATCA | 0.0657
CAGCGCTA | 0.157
CGTCGCGA | 0.111
ACTACATA | 0.0142
CTCTGAAC | -0.212
GGCGGTAA | 0.045
AAACACCA | -0.00879
CACAGGAG | 0.0278
ATGCATTC | 0.196
ATGTAATG | 0.281
ACCTCCGC | -0.116
CTCGCGAG | 0.279
ACAGCTGA | -0.0375
TAAATATA | 0.277

Sequence | PBM E-score
GATACACC | 0.257
CTCGGGGA | -0.0482
CGCGTTAC | 0.139
TGCTTACA | 0.235
ATGCCTTC | -0.162
ACAATTAC | 0.119
ACGGGATC | -0.0506
ATGAACGC | 0.252
AACGCCAT | -0.0315
TGACCGCA | 0.0752
GCTTAGTA | 0.344
AACGGGGT | -0.13
ATCCGGGG | -0.0124
GACTAGTA | -0.117
CGCGTACA | -0.008
ATTACCAA | 0.292
AGAAAGAA | 0.0147
GATGCAGA | 0.146
CAGCATAA | 0.169
CCCACTCA | -0.193
ATTTGATG | 0.148
CCTAGACC | -0.179
CAATTTTA | 0.27
AAAAGTAA | 0.265
AAATAATA | 0.248

Sequence | PBM E-score
CACTAAGC | 0.0972
ATAATCCG | 0.119
AGTCGACC | 0.107
ACCCATGA | -0.0855
ACTAATAT | 0.302
CCGATCGA | 0.0111
GAGCTAGA | -0.178
CTTTGTTA | 0.222
CTAGCTTC | 0.0393
ATTATATG | 0.211
ACTTATTA | 0.192
ACATCCCG | 0.147
CGCGGATA | 0.258
ATCGCATA | 0.0254
GGCATGCC | 0.00621
ACCTCGGG | -0.173
CGAATCGA | 0.325
TAATTACA | 0.265
GGTAATTA | 0.186
AATAATTG | 0.0365
GATTTATA | 0.319
TGCGCGCA | 0.301
AGGGGGAA | -0.248
CTACATAA | -0.0789
AATCTGCG | 0.00478

Sequence | PBM E-score
CAATACTA | 0.0552
CTCGGCAG | 0.136
GTGACTGA | 0.157
GAATGGTC | -0.0781
ATATCAAG | 0.251
ATGACAAG | 0.127
CAGTAGTC | -0.207
CGCGCAGA | 0.287
ACACGCGT | 0.258
GTGCGGAA | 0.0803
AATTGGTC | 0.0715
CGGCTCCA | -0.0781
ACATTCCG | 0.05
GAGTATCA | -0.045
GTATCTTA | 0.287
ATAATCAT | 0.252
AGATCACA | -0.0498
AAAATATA | 0.208
ATATCAAA | 0.0329
ATGCGCGC | 0.238
AATCTAGG | 0.00096
GGGGATGA | -0.094
ATAGGCAT | -0.202
ATCATAAC | 0.273
CGGGTGAC | -0.0446

Sequence | PBM E-score
AATTCGGT | 0.266
ACACCAAA | 0.254
CAACATAG | -0.073
CTGTCAGC | 0.118
AAAATTTT | 0.234
TTAGTAAA | 0.339
CGTCCGAA | 0.1
GTATATAC | -0.0771
AATGGACT | 0.0697
AAATATGA | 0.234
ATCGATTC | 0.0832
TATTTTAA | 0.107
CCGTATTC | -0.0178
ACAACCAT | 0.281
CGATATTA | 0.352
CTTATCAC | 0.0836
CTCACTGA | -0.0364
AATATCCA | 0.0727
CAAACCGG | -0.0831
AGCTCACT | -0.0157
AATCTAGC | 0.08
ATCATAAT | 0.144
